From PubChem
MenB inh = M. tuberculosis MenB inhibitors, primary screen, biochemical, absorbance. MenB enzyme assay, absorbance read-out. inhibition, % (no concentration beside the values). 0.43% of 100,000 active. AID 540299, 2011. 1,4-dihydroxy-2-naphthoyl-CoA synthase (Mycobacterium tuberculosis (strain ATCC 25618 / …; in the data active = inhibition above about 21%, passing the limit was not always enough
Mtb MbtI inh = MbtI salicylate synthase inhibitors, primary screen, biochemical, fluorescence intensity | P9WFX0 | purified MbtI enzyme, fluorescence intensity read-out | inhibition, % (test concentration not listed) | 0.89% of 100,000 active; in the data active = inhibition mostly above about 56%, no sharp cut-off; inactive = mostly below about 77%
AID504770 = growth inhibition of E. coli YBA685, primary screen, V. cholerae RctB inhibitors. E. coli YBA685 rctB-dependent plasmid, OD600 growth, 3 h; stronger effect = lower value. z-score (test concentration not listed). 0.27% of 130,000 active. AID 504770, 2011; in the data active = z-score below about -2, passing the limit was not always enough
Polio RdRp inh = poliovirus RdRp elongation inhibitors, primary screen, biochemical, fluorescence polarization, total intensity. Genome polyprotein (Poliovirus type 1 (strain Mahoney)), P03300. poliovirus polymerase elongation; stronger effect = lower value. 0.66% of 150,000 active. % elongation, % (compound at 16.7 µg/mL). AID 588519, 2011; in the data active = % elongation below about 90%
Target sequence (P03300 1749-2209 limits assumed): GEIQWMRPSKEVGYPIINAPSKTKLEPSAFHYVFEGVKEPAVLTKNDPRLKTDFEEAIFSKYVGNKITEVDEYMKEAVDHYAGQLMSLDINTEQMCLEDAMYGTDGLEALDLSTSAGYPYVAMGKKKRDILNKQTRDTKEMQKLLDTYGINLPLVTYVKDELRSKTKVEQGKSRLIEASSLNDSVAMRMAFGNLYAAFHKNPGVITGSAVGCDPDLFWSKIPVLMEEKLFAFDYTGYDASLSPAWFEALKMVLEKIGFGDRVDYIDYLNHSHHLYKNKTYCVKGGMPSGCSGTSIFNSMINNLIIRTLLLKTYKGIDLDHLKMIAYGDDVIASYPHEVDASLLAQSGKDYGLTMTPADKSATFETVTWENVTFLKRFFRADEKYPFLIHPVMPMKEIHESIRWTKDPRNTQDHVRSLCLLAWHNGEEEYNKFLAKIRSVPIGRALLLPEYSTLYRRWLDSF
* hit, by the source's call. The list is not random: actives were taken first. Their share in the collection is about 1.4%.

What do the screens show for `Clc1nsc2ccccc12`?
MenB inh: -42; Mtb MbtI inh: 96; AID504770: -0.9

How did O=c1[nH]c(=S)[nH]c(O)c1C(c1ccc(F)cc1)N1CCCCC1 (stereo unspecified) do in these assays?
MenB inh: -52; Mtb MbtI inh: 7; AID504770: -0.15; Polio RdRp inh: 102

How did COc1ccc(CC(=O)n2[nH]c(=O)cc(C)c2=O)cc1OC do in these assays?
MenB inh: 0; Mtb MbtI inh: 56*; AID504770: -0.75; Polio RdRp inh: 99

Results for Cc1ccc(C(=O)CBr)cc1C ?
Mtb MbtI inh: 88*; AID504770: -1.1; Polio RdRp inh: 101

What do the screens show for `O=C(O)c1ccc2ncsc2c1`?
Mtb MbtI inh: 77; AID504770: -0.35; Polio RdRp inh: 88*

How did Cn1c(SCC(=O)N(c2ccccc2)C2CCCCC2)nc2cc(S(N)(=O)=O)ccc21 do in these assays?
MenB inh: 6; Mtb MbtI inh: 17; AID504770: -0.3; Polio RdRp inh: 79*

How did CC1CCCC(C)N1Cn1nc2sc3ccccc3n2c1=S (stereo unspecified) do in these assays?
MenB inh: 4; Mtb MbtI inh: 98*; AID504770: -0.45; Polio RdRp inh: 99

What do the screens show for `CC12CC(C)(C)C(C#N)(C(N)=C1C#N)C(=C(C#N)C#N)N2` (stereo unspecified)?
MenB inh: -15; Mtb MbtI inh: 5; AID504770: 0.7; Polio RdRp inh: 83*

Results for Cc1cc(Cl)ccc1OC(C)C(=O)N1CCc2ccccc21 (stereo unspecified) ?
MenB inh: -48; Mtb MbtI inh: -9; AID504770: 0.1; Polio RdRp inh: 92

How did COC(=O)Cn1c(C(=O)OC)cc2c1ccn2C do in these assays?
MenB inh: 33*; Mtb MbtI inh: 24; AID504770: 1.1; Polio RdRp inh: 103

How did CCOC(=O)c1cnc2ccc(OCC)cc2c1NCCN(C)C do in these assays?
MenB inh: -9; Mtb MbtI inh: 35; AID504770: -0.95; Polio RdRp inh: 101

Results for COc1ccc(-c2csc(=Nc3cc(C(=O)O)ccc3C)o2)cc1 ?
MenB inh: -14; AID504770: -0.65; Polio RdRp inh: 86*

How did O=S(=O)(c1ccc2oc(SCc3ccccc3C(F)(F)F)nc2c1)N1CCCCC1 do in these assays?
MenB inh: 12; Mtb MbtI inh: 8; AID504770: -0.05; Polio RdRp inh: 105

What do the screens show for `O=C(NCc1ccco1)C(Sc1ccccc1)c1ccccc1` (stereo unspecified)?
MenB inh: 33*; Mtb MbtI inh: -5; AID504770: 0.65; Polio RdRp inh: 102

Results for Cc1cc(P(=N)(N2CCOCC2)N2CCOCC2)c(C)n1-c1ccc(I)cc1 ?
MenB inh: 0; Mtb MbtI inh: -8; AID504770: -0.1; Polio RdRp inh: 100

What do the screens show for `CC(NCC1COc2ccccc2O1)C(=O)Nc1ccc(S(N)(=O)=O)cc1` (stereo unspecified)?
MenB inh: -21; Mtb MbtI inh: -3; AID504770: 1.4; Polio RdRp inh: 114

Results for Cc1ccc(S(=O)(=O)N2CCN(Cn3nc(Nc4ccccc4F)sc3=S)CC2)cc1 ?
MenB inh: 4; Mtb MbtI inh: 94*; AID504770: -0.55; Polio RdRp inh: 102

What do the screens show for `CCOc1ccc(CCl)cc1OCC`?
Mtb MbtI inh: -7; AID504770: -0.4; Polio RdRp inh: 103

Results for O=c1[nH]c(CN2CCN(Cc3ccccc3)CC2)nc2ccccc12 ?
MenB inh: 4; Mtb MbtI inh: -4; AID504770: 0.4; Polio RdRp inh: 104

What do the screens show for `O=C(Cc1ccc2c(c1)OCCO2)N1CCc2ccccc21`?
MenB inh: 14; Mtb MbtI inh: -25; AID504770: 0.8; Polio RdRp inh: 105

Results for O=C(CSc1ncnc2[nH]ncc12)CSc1ncnc2[nH]ncc12 ?
MenB inh: active; Mtb MbtI inh: 10; AID504770: -1.1; Polio RdRp inh: 100

How did COC(=O)CN(c1ccc(C)c(C)c1)S(C)(=O)=O do in these assays?
MenB inh: -71; Mtb MbtI inh: -12; AID504770: -0.85; Polio RdRp inh: 102

What do the screens show for `CCc1ccc(NC(=O)CSc2nc3n[nH]c(C)c3c(=N)n2-c2ccc(C)cc2)cc1`?
Polio RdRp inh: 86*

Results for CC(C)(C)c1ccccc1N1C(=O)C=CC1=O ?
AID504770: -1.6
